Assay outcomes as filed in PubChem.
TDP1 cell CPT: growth inhibition of DT40 Tdp1-/-;hTDP1 cells with camptothecin (screen for TDP1 inhibitors); chicken DT40 Tdp1-/-;hTDP1 cells + 20 nM CPT, ATP luminescence, 48 h; Potency, µM (titrated, usually from 46.2 µM), for the others: at the top dose activity change, negative = growth inhibition, usual class: inhibitors; 12% of 420,000 active; AID 686979; further: on the % scale 0 is the no-effect control and ±100 the full control effect; nearly all actives have a fitted effect of over 55% in size
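Chicken DT40 Tdp1-/- cells stably complemented with human TDP1 were seeded at 400 cells/well in medium containing 20 nM camptothecin, exposed to pin-transferred compounds, and grown at 37 °C for at least 48 hr. Viability was read as ATP luminescence.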
HT1080NT lethal: kills 2HG-producing HT-1080-NT fibrosarcoma cells | HT-1080-NT fibrosarcoma viability, CellTiter-Glo ATP luminescence, 48 h | Potency, µM (top dose mostly 46.1 µM), for the others: at the top dose activity, negative = less viability, hits mostly cytotoxic | 1.6% of 360,000 active | AID 686970;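 further: NT is the 2HG producing partner of a matched IDH1 knockdown line; 0% = DMSO-treated cells and -100% = media-only wells without cells; nearly all actives have a fitted effect of over 55% in size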
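Fibrosarcoma NT cells, 750 per well in 5% FBS RPMI, were exposed to compound for 48 hours. Viability: CellTiter-Glo luminescence.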
TGFb SMAD3 inh: TGF-b pathway inhibition | Potency, µM (highest dose often 46.1 µM), inactives show at the top dose activity, negative = inhibition, hits mostly inhibitors | 1.2% of 410,000 active | HepG2 CAGA-GFP TGF-b/SMAD3 reporter, GFP fluorescence, 18 h; TGF-beta stimulated, 500 pg/mL final | AID 588855; further: on the % scale 0 is the no-effect control and ±100 the full control effect; nearly all actives have a fitted effect of over 65% in size
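Inhibition of TGF-beta-driven CAGA-GFP reporter expression in HEPG2 cells is measured by cellular GFP fluorescence after 18 h stimulation with 500 pg/mL recombinant TGF-beta in 1% FBS medium at 37 degrees C.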
TDP1 cell noCPT: qHTS for Inhibitors of human tyrosyl-DNA phosphodiesterase 1 (TDP1): qHTS in cells in absence of CPT; DT40 Tdp1-/- hTDP1 cells, no CPT, ATP luminescence, 48 h; Potency, µM (titrated, usually from 46.2 µM), for the others: top-dose activity change, negative = growth inhibition, hits mostly inhibitors; 15% of 420,000 active; AID 686978, 2013; further: on the % scale 0 is the no-effect control and ±100 the full control effect; nearly all actives have a fitted effect of over 55% in size
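No-CPT arm: Tdp1-/-;hTDP1 DT40 cells (400/well) plus compounds, incubated ≥48 hr at 37 °C. Readout CellTiter-Glo luminescence.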
HT1080 IDH1KD tx: kills HT-1080 cells with IDH1 knockdown; HT-1080 IDH1 knockdown viability, ATP luminescence, 48 h; Potency, µM (top dose mostly 46.1 µM), inactives show top-dose activity, negative = toxicity, actives largely listed as cytotoxic; 2% of 360,000 active; AID 686971;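 further: 0% = DMSO wells and -100% = cell-free medium wells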
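Using the IDH1-knockdown HT-1080 line run in the same batch and compound series as the NT line, viability after 48 h at 37 °C was determined by CellTiter-Glo luminescence and expressed as % activity.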
HepG2 tox: HepG2 cytotoxicity, counter-screen for TGF-b inhibitors. HepG2 CAGA-GFP viability, ATP luminescence, 18 h. Potency, µM (series often up to 46.1 µM), for inactives: at the highest dose activity change, negative = cytotoxicity, usual class: cytotoxic. 0.76% of 410,000 active. AID 588856
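CellTiter-Glo luminescence gave cytotoxicity after 18 hours at 37 degrees C. The cells were HepG2 CAGA-GFP in 1% FBS DMEM, stimulated with 500 pg/mL TGF-beta after compound addition. %Activity was normalised to no-cell wells (complete cell-killing) and DMSO (no toxicity), and curves were fitted and classified.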
* hit, by the source's call; ? = inconclusive; . = no result given; [ ] = remark or other dose. The list is not random: actives were taken first. Their share in the collection is about 17%. The call rests on the fitted dose curve; in most records, active means well fitted curve in the direction sought with a large enough effect; inconclusive means small, poorly fitted or top-dose-only effect, or another doubt; inactive means no such curve, though single readings can be large; an effect the other way counts as inactive or inconclusive. Potency means the concentration at half of the fitted maximal effect.

SMILES | TDP1 cell CPT | HT1080NT lethal | TGFb SMAD3 inh | TDP1 cell noCPT | HT1080 IDH1KD tx | HepG2 tox
O=C(NC1CCN(Cc2ccccc2)CC1)c1ccc(Cn2c(=O)c3ccccc3n(Cc3ccc(Cl)cc3)c2=O)cc1 | ? | . | 12% | ? | . | 4%
Cc1cc(C(=O)CSc2nnnn2-c2ccc(O)cc2)c(C)n1C | ? | 8% | 3% | 16µM* | 23% | -3%
Cc1ccc(NC(=S)NNC(=O)c2cn(C)nc2C)cc1 | -14% | 3% | 15% | -1% | 10% | 1%
CCOC(=O)CC1C(=O)NCCN1C(=O)c1sc2ccccc2c1Cl (stereo not drawn) | -19% | -5% | -11% | 2% | 0% | -4%
COC(=O)Oc1nsnc1N1CCOCC1 | 23µM* | 0% | -7% | ? | 0% | 2%
COC(=O)/C=C/C(=O)Nc1cccnc1 | 16µM* | -2% | 0% | ? | -2% | -56%
Cc1ccc(C(C(=O)NCC2CCCO2)N(C(=O)c2snc(C(N)=O)c2N)c2ccc3c(c2)OCCO3)cc1 (stereo not drawn) | 23µM* | -2% | 30% | -86% | -7% | -8%
CC(=O)N1CCc2cc(S(=O)(=O)NCCC(=O)NCCc3ccc(C)cc3)ccc21 | 29µM* | -9% | -9% | 16µM* | ? | 0%
COc1ccc(-c2oc3ncnc(NCCCN(C)C)c3c2-c2ccc(OC)cc2)cc1 | ? | ? | ? | 18µM* | ? | -101%
CC(=O)N1c2ccc(S(=O)(=O)NCc3ccco3)cc2CC1C (stereo not drawn) | -8% | -2% | 4% | -27% | 2% | -1%
O=Cc1cn(CCOc2ccccc2)c2ccccc12 | -22% | -2% | ? | ? | -5% | -62%
O=C(O)C/C(=C\c1cccc(NC(=O)c2ccccc2Cl)c1)c1nc2ccccc2s1 | ? | -10% | 11% | ? | -2% | -1%
Cc1c(Cl)cccc1NC(=S)N1CCCCCC1 | ? | -9% | ? | 18µM* | 0% | -17%
COc1cccc(NC(=O)C2(C)CCN2C(=O)Cc2ccc(-c3ccccc3)cc2)c1 (stereo not drawn) | ? | ? | -1% | 15µM* | ? | 3%
CC(C)N1CC2(CC(c3ccccc3C(F)(F)F)=NO2)CN1C(=O)c1ccco1 (stereo not drawn) | ? | 16% | 5% | 8.2µM* | -6% | -13%
CC(NC(=O)c1ccc(NC(=O)CC2SC(N3CCCC3)=NC2=O)cc1)c1ccc(F)cc1 (stereo not drawn) | -11% | 11%[9.24 µM] | -4% | 13% | -2% | 7%
Cc1ccc(NC(=S)NNC(=S)Nc2ccc(C)cc2)cc1 | 6.5µM* | 13% | ? | 2.3µM* | 8% | -5%
CC(C)(C)[C@H](NC(=O)c1ccc(N)c(Cl)c1)C(=O)N1CCC[C@H]1C(=O)N[C@H](C#N)CC(=O)O | . | . | -8% | . | . | -3%
CN(C)Cc1csc(Nc2ccc(C(F)(F)F)cn2)n1 | 26µM* | ? | 41% | -84% | -30% | -35%
CCOC(=O)CN1CCC(c2cc(-c3ccc(Cl)cc3)n[nH]2)CC1 | ? | 0% | ? | ? | 19% | -63%
O=C(C1CCCN(S(=O)(=O)c2cccc3nonc23)C1)N1CCN(c2ccccc2Cl)CC1 (stereo not drawn) | 23µM* | 0% | -17% | 16µM* | -22% | 7%
CCOC1=C2[C@@H](CN(S(=O)(=O)c3ccc(C)cc3)[C@H]2c2ccccc2Cl)[C@H]2C(=O)NC(=O)[C@H]2C1 | ? | 15% | -3% | ? | -1% | -2%
